Only some compounds are listed: those with a hit (about 18% of all), similar ones and a draw of the others.
CtBP-E1A inh = CtBP/E1A binding inhibition | AlphaScreen GST-E1A/His-CtBP binding, 1536-well; stronger effect = lower value | activity change, % (no concentration beside the values) | hit rate 0.49% among 340,000; in the data active means activity change below about -65%; inconclusive means mostly about -30% to -63%
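In 5 uL wells, 23 nL compound meets equimolar GST-E1A and His-CtBP (5X stock 125 nM each) for 2 h, 37 °C. Beads (5X, 50 ug/mL) then 1 h, 37 °C, dark.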
IL-1B inflam inh = inflammasome signaling inhibition, IL-1 beta readout; THP-1 LPS/ATP IL-1B secretion, AlphaLISA, 16 h; stronger effect = lower value; activity change, % at 57.5 µM; hit rate 4.7% among 360,000; AID 743279; in the data active means activity change below about -50%; inconclusive means mostly about -30% to -49%
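Secreted IL-1B measured by AlphaLISA bead assay after 16 h compound exposure of THP-1 cells; compounds (final up to 57.5 uM) added 1 h before LPS (250 ng/mL) and ATP (1.25 mM) stimulation; lower signal means less secretion.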
TDP1 cell noCPT = qHTS for Inhibitors of human tyrosyl-DNA phosphodiesterase 1 (TDP1): qHTS in cells in absence of CPT; DT40 Tdp1-/- hTDP1 cells, no CPT, ATP luminescence, 48 h; Potency, µM (top dose mostly 46.2 µM), inactives show at the highest dose activity change, negative = growth inhibition, hits mostly inhibitors; hit rate 15% among 420,000; AID 686978, 2013; further: potency means the concentration at half of the fitted maximal effect; nearly all actives have a fitted effect of over 55% in size
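Compound effects on proliferation are scored in DT40 Tdp1-/-;hTDP1 cells in the absence of CPT. ATP levels (CellTiter-Glo luminescence) are recorded after a ≥48 hr, 37 °C incubation.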
TDP1 inh = blocks human tyrosyl-DNA phosphodiesterase 1 | recombinant TDP1, AlphaScreen DNA substrate cleavage | Q9NUW8 | AID 485290 | hit rate 0.28% among 350,000 | Potency, µM (highest dose often 130 µM), for the others: at the highest dose activity change, negative = inhibition, usual class: inhibitors; further: potency means the concentration at half of the fitted maximal effect; nearly all actives have a fitted effect of over 40% in size
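AlphaScreen read-out: signal falls as enzyme removes the 3' tyrosine-FITC from a 5'-biotinylated DNA oligo (15 nM, 5 min, RT). Enzyme was E. coli-made recombinant Tdp1 at 1 nM, exposed to compound for 15 min beforehand; beads 10 ug/ml, 10 min.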
Six1-Eya2 blk = Six1/Eya2 interaction inhibition | Q15475+O00167 | AlphaScreen GST-Six1/His-Eya2 binding, biochemical; stronger effect = lower value | activity change, % (concentration not given with the values) | hit rate 0.56% among 360,000; in the data active means activity change below about -65%; inconclusive means mostly about -30% to -63%
Target sequence (O00167 whole entry, looked up): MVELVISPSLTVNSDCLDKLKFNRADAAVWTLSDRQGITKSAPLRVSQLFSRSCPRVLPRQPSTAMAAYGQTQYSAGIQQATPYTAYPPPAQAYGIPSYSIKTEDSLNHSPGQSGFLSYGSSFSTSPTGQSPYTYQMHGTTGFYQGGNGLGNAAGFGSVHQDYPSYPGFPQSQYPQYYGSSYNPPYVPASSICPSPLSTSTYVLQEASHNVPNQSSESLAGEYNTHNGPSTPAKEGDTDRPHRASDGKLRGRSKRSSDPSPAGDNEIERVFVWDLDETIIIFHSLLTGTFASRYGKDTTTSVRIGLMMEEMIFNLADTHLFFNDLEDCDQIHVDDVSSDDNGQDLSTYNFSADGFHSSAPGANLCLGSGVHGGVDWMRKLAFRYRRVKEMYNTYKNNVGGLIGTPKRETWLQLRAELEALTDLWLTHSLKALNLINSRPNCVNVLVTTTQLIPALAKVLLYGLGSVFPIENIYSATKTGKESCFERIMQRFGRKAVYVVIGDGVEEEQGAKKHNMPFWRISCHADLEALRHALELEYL
Target sequence (Q15475 whole entry, looked up): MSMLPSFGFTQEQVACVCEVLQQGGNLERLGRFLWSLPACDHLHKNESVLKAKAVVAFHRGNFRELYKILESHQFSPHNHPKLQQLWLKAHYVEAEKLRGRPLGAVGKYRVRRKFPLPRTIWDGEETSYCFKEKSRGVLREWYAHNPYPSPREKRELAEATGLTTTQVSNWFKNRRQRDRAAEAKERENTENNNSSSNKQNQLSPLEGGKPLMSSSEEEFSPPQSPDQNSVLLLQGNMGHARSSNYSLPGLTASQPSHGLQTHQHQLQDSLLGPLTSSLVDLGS
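Compounds are tested against tagged Six1 and Eya2 proteins bridged by glutathione donor and nickel acceptor beads; after a one-hour incubation at 37 °C without light, AlphaScreen emission is recorded.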
DT40 TDP1 CPT = growth inhibition of DT40 Tdp1-/-;hTDP1 cells with camptothecin (screen for TDP1 inhibitors) | chicken DT40 Tdp1-/-;hTDP1 cells + 20 nM CPT, ATP luminescence, 48 h | Potency, µM (doses to about 46.2 µM), inactives show at the highest dose activity change, negative = growth inhibition, hits mostly inhibitors | hit rate 12% among 420,000 | AID 686979; further: potency means the concentration at half of the fitted maximal effect; nearly all actives have a fitted effect of over 55% in size
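Cell growth measured by CellTiter-Glo luminescence after a minimum 48 h, 37 C compound exposure with 20 nM CPT in Tdp1-knockout DT40 cells stably expressing hTDP1, seeded 400/well; qHTS titration format.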
* marks the source's active call; other numbers are inactive results; u = inconclusive; x = no result given; ! = not active in a repeat; [ ] = dose if it differs, or a comment. Unless noted, the call rests on the fitted dose curve; in most records, active means well fitted curve in the direction sought with a large enough effect; inconclusive means small, poorly fitted or top-dose-only effect, or another doubt; inactive means no such curve, though single readings can be large; an effect the other way counts as inactive or inconclusive. On the % scale 0 is the no-effect control and ±100 the full control effect.

SMILES	CtBP-E1A inh	IL-1B inflam inh	TDP1 cell noCPT	TDP1 inh	Six1-Eya2 blk	DT40 TDP1 CPT
CSC1=N/C(=C\c2ccc(Cl)cc2)C(=O)N1N(C)C	-4	x	23µM*	0%	-5	u
CCN(Cc1ccccc1)C(=O)Cn1c(=O)n(-c2ccccc2)c(=O)c2c1c1cc(C)ccc1n2C	x	x	3.7µM*	0%	x	9.2µM*
COCCn1c(C)cc(C(=O)COC(=O)c2ccc([N+](=O)[O-])o2)c1C	-6	-18	-7%	-5%	-8	u
CCOC(=O)c1ccc(NC(=O)c2nc[nH]c2C(=O)N[C@@H](C)CO)cc1	-7	u	21µM*	x	-3	-1%
COc1ccc(-c2nc3scc(CCNS(=O)(=O)c4ccc(C)cc4)n3n2)cc1	x	x	u	0%	x	u
S=C(Nc1ccccc1Cl)NC1CCCCCC1	x	-14	u	5%	-3	u
COc1cccc(C2=NN(C(=O)c3ccc(C)o3)C(O)(C(F)(F)F)C2)c1 (centres undefined)	0	u	10µM*	-3%	-20	u
O=C(O)CCC(=O)N1CCN(c2nc(-c3ccccc3)c3cc(Br)ccc3n2)CC1	-1	21	u	x	-1	u
N#Cc1ccc(Nc2nc(-c3ccccc3)c(C(=O)c3ccccc3)s2)cc1	1	-52*	23µM*	x	7	18µM*
Cc1nnsc1C(=O)N1CCCC1(C)C(=O)O (centres undefined)	-7	6	2%	x	6	3%
CCOc1ccccc1-c1noc(CSc2nnc(-c3ccncc3)n2-c2ccc(F)cc2)n1	x	x	16µM*	1%	x	-77%
Cc1cccc(C(=O)Nc2ccc3nc(SCC(=O)N4CCCC4)sc3c2)c1	x	x	16µM*	2%	x	u
N#Cc1nc(-c2ccco2)oc1N1CCC(C(N)=O)CC1	11	1	-8%	-6%	-4	-12%
COc1ccc(S(=O)(=O)NCCSc2nnnn2-c2ccccc2)cc1OC	x	x	23µM*	-2%	x	16µM*
O=C(COc1ccc(Cl)cc1)NCc1n[nH]c(=O)c2ccccc12	0	-2	-12%	56µM*	-13	-17%
CC1Cc2cc(S(=O)(=O)CCC(=O)Nc3ccc(OC(F)(F)F)cc3)ccc2N1C(=O)C1CC1 (centres undefined)	x	x	5.8µM*	-8%	x	7.3µM*
CCOC(=O)N1CCN(C(=O)CSCC(=O)Nc2nc(-c3ccc(C)cc3)cs2)CC1	-10	6	12µM*	10%	0	16µM*
O=C(Nc1cccc(-c2cn3cccnc3n2)c1)c1cccs1	u	-24	-27%	-1%	u	-20%
CCOC(=O)Nc1cc2c(c(N)n1)N=C(c1ccccc1)CN2	0	5	0.041µM*	x	22	0.21µM*
Cc1cccc(CCNC(=O)C2CCCN(c3cnccn3)C2)c1 (centres undefined)	0	0	u	2%	3	-4%
Cc1ccc(S(=O)(=O)NC2=C(N3CCN(c4ccccc4F)CC3)C(=O)c3ccccc3C2=O)cc1	-5	-64*!	u	10%	-5	23µM*
Cc1ccc(NC(=S)N(CCN2CCOCC2)Cc2ccccc2F)cc1	1	2	0%	-1%	-5	3%
Cc1ccc(NC(=O)COC(=O)Cc2csc(-c3ccc(Cl)cc3)n2)cc1C	1	30	3%	2%	14	-2%
COc1ccc(NC(=S)NCCCN2CCOCC2)cc1	0	21	2%	x	2	-1%
CC1(C(=O)NS(=O)(=O)c2cccc(OC(F)F)c2)CCN1C(=O)c1ccccc1CCc1ccccc1 (centres undefined)	0	29	u	x	-5	u
SMILES	CtBP-E1A inh	IL-1B inflam inh	TDP1 cell noCPT	TDP1 inh	Six1-Eya2 blk	DT40 TDP1 CPT
CCN(CC)C(=O)CN(c1cc2c(cc1OC)oc1ccccc12)S(=O)(=O)c1ccccc1	-7	-12	u	1%	-7	18µM*
COc1cccc(C(=O)OC2CCN(C)CC2)c1	-7	2	-6%	0%	12	-3%
COc1ccc(C(=O)Nn2c(CC(C)C)nc3cc(Cl)ccc3c2=O)c(OC)c1	10	24	21µM*	x	4	u
CCOc1ccc(NCc2cccn2-c2nnc(N3CCC(C(=O)NCCCN4CC(C)CC(C)C4)CC3)s2)cc1 (centres undefined)	u	-82*	u	16%	-12	u
Cc1ccc(CCNC(=O)c2ccc3c(c2)c(C)c(C)n3Cc2ccccc2)cc1	x	x	u	11%	x	16µM*
C[C@@H](CO)NC(=O)c1[nH]cnc1C(=O)Nc1ccc(CNC(=O)OC(C)(C)C)cc1	-11	-4	12µM*	x	-1	23µM*
CCc1c(O)nc(SCc2ccc(F)cc2)[nH]c1=O	0	4	6%	x	3	-2%
CCN(c1cccc(C)c1)S(=O)(=O)c1ccc2c3c(cccc13)C(=O)N2	-2	0	11µM*	5%	4	u
CNS(=O)(=O)c1ccc(C(=O)NCC(=O)NCCC(c2ccccc2)c2ccccc2)cc1	6	0	5%	1%	0	-5%
CCOc1ccc(NC(=O)CN2CCN(c3ccc(Cl)cc3)CC2)cc1	x	x	u	-1%	x	u
CC(Nc1[nH]c(=O)n(C)c(=O)c1N=O)c1ccccc1 (centres undefined)	-4	33	7%	6%	-2	2%
Cc1ccc(N2CCN(CC(O)COC3CCCCC3)CC2)cc1 (centres undefined)	6	15	u	2%	2	-26%
CCc1nc2ccccc2c(C(=O)OCCN2C(=O)c3ccccc3C2=O)c1C	1	18	u	-2%	-3	u
O=C(Nc1ccc(Nc2ccccc2)cc1)c1cccc(F)c1	-14	-15	18µM*	9%	-17	u
C=C1CCN([C@H](C(=O)O)C(C)C)S(=O)(=O)c2ccccc21	3	16	8%	x	4	3%
COC(=O)/C(=C/c1ccco1)NC(=O)c1ccco1	-13	2	-7%	3%	0	7%
CC1(C)CC(N2CCN(c3ccccc3)CC2)=CC(=[N+]2CCCC2)C1	55	-102*	0.23µM*	7%	23	0.18µM*
O=C(Nc1ccc(F)cc1)Nc1ccc(S(=O)(=O)N2CCCC2)cc1	x	-18	u	1%	-4	u
